Only a selection was taken, and hits are over-represented in it overall.
Dicer inh: inhibitors of Dicer pre-microRNA processing, primary screen, biochemical, cat-ELCCA, chemiluminescence; Endoribonuclease Dicer (Homo sapiens), Q9UPY3; cat-ELCCA pre-miR-21 Dicer processing; active compounds read high; z-score at 25 µM; hit rate 6% among 47,000; AID 1347074, 2019; in the data active means z-score above about 3, passing the limit was not always enough;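 further: plate controls were vehicle for no effect and no enzyme for full effect; higher signal means more uncleaved substrate so more Dicer inhibition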
Target sequence (Q9UPY3 whole entry, looked up): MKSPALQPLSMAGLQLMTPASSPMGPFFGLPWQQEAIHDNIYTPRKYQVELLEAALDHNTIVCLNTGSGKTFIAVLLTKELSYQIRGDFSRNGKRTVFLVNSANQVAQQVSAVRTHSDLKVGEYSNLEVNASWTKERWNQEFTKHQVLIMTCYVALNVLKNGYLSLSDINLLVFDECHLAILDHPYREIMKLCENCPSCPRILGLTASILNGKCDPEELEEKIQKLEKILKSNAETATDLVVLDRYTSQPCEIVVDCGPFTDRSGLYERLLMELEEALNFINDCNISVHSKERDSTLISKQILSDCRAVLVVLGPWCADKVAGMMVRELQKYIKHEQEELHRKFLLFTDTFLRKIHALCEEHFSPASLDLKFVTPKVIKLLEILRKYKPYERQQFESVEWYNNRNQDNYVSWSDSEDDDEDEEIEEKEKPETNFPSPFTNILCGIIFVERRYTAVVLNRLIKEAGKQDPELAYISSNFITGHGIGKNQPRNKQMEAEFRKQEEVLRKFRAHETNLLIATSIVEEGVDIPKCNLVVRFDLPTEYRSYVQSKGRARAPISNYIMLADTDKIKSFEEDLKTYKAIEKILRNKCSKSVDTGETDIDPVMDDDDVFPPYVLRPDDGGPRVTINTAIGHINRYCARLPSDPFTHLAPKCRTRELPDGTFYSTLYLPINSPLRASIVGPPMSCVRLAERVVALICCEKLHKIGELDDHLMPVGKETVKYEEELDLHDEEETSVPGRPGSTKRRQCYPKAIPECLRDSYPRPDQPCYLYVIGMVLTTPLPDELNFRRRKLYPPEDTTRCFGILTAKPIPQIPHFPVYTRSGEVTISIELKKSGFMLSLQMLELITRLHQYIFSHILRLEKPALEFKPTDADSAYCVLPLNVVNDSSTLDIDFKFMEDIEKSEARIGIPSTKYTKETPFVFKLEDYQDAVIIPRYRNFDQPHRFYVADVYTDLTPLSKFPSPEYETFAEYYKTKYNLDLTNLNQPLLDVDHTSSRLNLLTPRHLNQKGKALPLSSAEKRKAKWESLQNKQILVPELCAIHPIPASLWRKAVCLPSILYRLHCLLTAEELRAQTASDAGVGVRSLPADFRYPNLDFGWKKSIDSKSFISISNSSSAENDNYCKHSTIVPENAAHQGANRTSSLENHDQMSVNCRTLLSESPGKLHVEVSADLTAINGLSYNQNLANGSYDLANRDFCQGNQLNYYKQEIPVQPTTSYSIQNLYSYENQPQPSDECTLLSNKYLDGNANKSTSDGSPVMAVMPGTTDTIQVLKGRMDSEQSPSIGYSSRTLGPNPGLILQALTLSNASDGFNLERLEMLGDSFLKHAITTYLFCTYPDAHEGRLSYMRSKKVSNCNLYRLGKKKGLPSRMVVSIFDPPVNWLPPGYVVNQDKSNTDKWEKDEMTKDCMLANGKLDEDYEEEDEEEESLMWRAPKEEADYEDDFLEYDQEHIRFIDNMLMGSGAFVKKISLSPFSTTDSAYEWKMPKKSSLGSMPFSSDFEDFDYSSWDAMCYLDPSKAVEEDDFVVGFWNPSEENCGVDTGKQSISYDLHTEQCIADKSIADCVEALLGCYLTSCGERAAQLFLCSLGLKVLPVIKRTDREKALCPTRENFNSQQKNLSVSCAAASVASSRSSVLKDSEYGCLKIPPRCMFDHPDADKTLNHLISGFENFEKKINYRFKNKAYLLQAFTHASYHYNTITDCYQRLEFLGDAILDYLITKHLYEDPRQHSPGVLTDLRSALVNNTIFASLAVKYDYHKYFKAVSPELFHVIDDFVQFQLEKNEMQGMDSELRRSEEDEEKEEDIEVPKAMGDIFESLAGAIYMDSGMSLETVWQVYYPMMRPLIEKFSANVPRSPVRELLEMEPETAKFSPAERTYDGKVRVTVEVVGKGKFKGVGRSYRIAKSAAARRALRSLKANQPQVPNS
* marks the source's active call; other numbers are inactive results.

SMILES	Dicer inh
CCOC(=O)CCC(=O)Nc1sc2c(c1C(=O)OCC)CCCC2	1.54
Cc1cccn2cc(-c3ccc(NS(=O)(=O)c4ccccc4)cc3)nc12	1.51
Cc1cc(C)nc(NCc2ccco2)n1	-0.31
Cc1ccc2ncnc(N(CC(C)C)CC(C)C)c2c1	-1.29
COc1ccc(CN2C(=O)c3oc4ccc(F)cc4c(=O)c3C2c2cccc(O)c2)cc1 (centres undefined)	2.09
c1ccc(N2CCN(c3nc4ccccc4[nH]3)CC2)nc1	3.48*
Cc1ccc(C2Nc3c(C)ccc(C(=O)O)c3C3C=CCC32)cc1 (centres undefined)	3.28*
Cc1cc2n(n1)C(c1ccc(O)cc1O)Nc1ccccc1-2 (centres undefined)	1.18
CCOC(=O)c1ccc(N2C(=O)CS(=O)(=O)CC2=O)cc1	0.51
CC1=C(C#N)C(c2ccccc2)C2=C(CC(C)(C)CC2=O)N1 (centres undefined)	0.32
CCOc1ccc(C2c3c(oc4ccc(C)cc4c3=O)C(=O)N2c2ccccn2)cc1 (centres undefined)	1.08
O=C(O)c1cc2n(n1)C(C(F)(F)F)CC(c1ccco1)N2 (centres undefined)	-0.34
CC(C)C(=O)N(c1ccc2oc(=O)sc2c1)S(=O)(=O)c1ccc(Br)cc1	0.6
CC(C)N(CCC(=O)c1ccc2ccccc2c1)Cc1ccccc1	-0.75
N#CC(=C1SCCS1)S(=O)(=O)c1ccc(Cl)cc1	-0.22
N#C/C(=N\Nc1ccc(F)cc1)C(=O)NCC1CCCO1 (centres undefined)	3.77*
Cc1ccc(C(=O)CC(=O)c2ccc(C)cc2O)cc1	3.61*
CCCCCSc1nncc(=O)[nH]1	4.17*
Cn1nccc1NC(=O)C1CCCCC1	-0.75
COc1ccc(/C(O)=C2/C(=O)C(=O)N(CCCN(C)C)C23C(=O)N(C)c2ccccc23)cc1C (centres undefined)	0.63
CS(=O)(=O)NCCSc1nnnn1-c1ccccc1	-0.83
COc1ccc(C2C(C(=O)OC(C)C)=C(C)N=C3SCCC(=O)N32)cc1 (centres undefined)	-1.05
O=C1c2oc3ccccc3c(=O)c2C(c2cccc(O)c2)N1CCCN1CCOCC1 (centres undefined)	0.5
c1cc(-c2nc3ccc(Oc4ccc5nc(-c6ccncc6)[nH]c5c4)cc3[nH]2)ccn1	0
COc1ccc(O)c(C2=NN3C(C2)c2cccc(OC)c2OC3c2cc(OC)ccc2OC)c1 (centres undefined)	2.92
SMILES	Dicer inh
CCCC(=O)N(c1ccc2oc(=O)sc2c1)S(=O)(=O)c1ccc(OC)c(OC)c1	4.23*
N#Cc1c(-c2ccccc2)nc(SCc2ccccc2)[nH]c1=O	0.36
CC(C)c1[nH]nc2c1C1(C(=O)Nc3ccccc31)C(C#N)=C(N)O2 (centres undefined)	-0.95
COc1cc2c(=O)oc(-c3cccs3)nc2c(OC)c1OC	1.09
CCOC(=O)[C@H](CCCN=C(N)N)NC(=O)c1ccccc1	4.75*
Cn1cc(Br)c(-c2cccc(NS(=O)(=O)c3ccc(Cl)cc3)c2)n1	0.02
O=C(OCc1ccc(Cl)cc1)c1cnc(Sc2ccc(Cl)cc2)nc1C(F)(F)F	-4.04
c1ccc(-c2ccc(-c3nc(-c4ccccn4)no3)cc2)cc1	5.23*
Cc1ccccc1NC(=S)N1CCCCC1C (centres undefined)	3.43*
CCOC(=O)C(=CNc1cc(OC)cc(C(F)(F)F)c1)C(=O)OCC	-0.38
Nc1ccc(-c2nc3c(Cl)cccc3[nH]2)cc1	1.69
N#Cc1c(NC(=O)C(=O)c2c[nH]c3ccccc23)sc2c1CCCC2	4.57*
COc1ccc(N2C(=O)CSC2=O)cc1	1.77
CC(C)c1nnc(NC(=O)Cn2c(=O)oc3ccccc32)s1	0.6
N#Cc1cc2ccc([N+](=O)[O-])cc2c2ccccc12	-0.41
CC1CC2(CC(C)(c3csc(Nc4ccccc4)n3)OC2=O)C(=O)O1 (centres undefined)	4.91*
COC(=O)c1ccc2cc(C(=O)O)ccc2c1	5.36*
CCN(Cc1cc(OC)cc(OC)c1)C(=O)c1c(C(F)(F)F)ccnc1OC	-0.33
COC(=O)C(O)(c1ccc(N(C)C(=O)c2ccc(C)cc2)cc1)C(F)(F)F (centres undefined)	-0.36
CN(C)/C=C/C(=N)SCc1c(Cl)cccc1Cl	0.76
CCOC(=O)c1cnc(-c2ccccn2)[nH]c1=O	2.29
C=CCN1C(=O)NC2C1N(S(C)(=O)=O)CCN2S(C)(=O)=O (centres undefined)	5.83*
O=C1CCC(c2ccc(F)cc2)=NN1c1ccc([N+](=O)[O-])cc1	-0.66
CCn1c(C(O)c2ccc(N(C)C)cc2)nc2ccccc21 (centres undefined)	2.55
CCOCCOC(=O)C1=C(C)NC2=C(C(=O)CCC2)C1c1cccc(F)c1 (centres undefined)	-0.59
SMILES	Dicer inh
Cc1ccc(C)c(NS(=O)(=O)c2ccc3c4c(cccc24)C(=O)N3)c1	2.56
Nc1ncnc(Nc2ccc(Oc3ccc(Cl)cc3)cc2)n1	-0.35
C=CCN1C(=O)C2(/C(=C(/O)c3ccc(OC)cc3)C(=O)C(=O)N2CCCOC)c2ccccc21 (centres undefined)	3.23*
Cc1noc(C)c1C(=O)N=C(N)C12CC3CC(CC(C3)C1)C2	0.43
COc1ccc(/C=C/c2nc(-c3ccccn3)no2)cc1OC	2.37
S=C(NCCc1ccccc1)Nc1cc(Cl)c(Cl)cc1Cl	4.65*
O=c1oc(-c2ccc(Cl)cc2)nc2ccccc12	0.2
COc1cc(C2Oc3ccccc3C3CC(c4ccccc4O)=NN32)ccc1O (centres undefined)	11.1*
Clc1cccc(Nc2nc(-c3ccncc3)nc3ccccc23)c1	2.6
CCCCOC(=O)C1=C(C)NC2=C(C(=O)CC(C)(C)C2)C1c1cc(OC)ccc1OC (centres undefined)	-0.1
CC(=O)Nc1ccc(O)cc1	0.37
CN(C(=O)Nc1ccccc1)c1c2c(nn1C)CCCC2	0.11
CCn1cc(C(=O)O)c(=O)c2cc3c(cc21)OCO3	-0.39
O=C(O)c1ccc(C(F)(F)F)cc1C(F)(F)F	1.14
CCOC(=O)c1c(C)n(C)c2ccc(OCC(O)CN3CCN(C)CC3)cc12 (centres undefined)	0.6
O=C1c2ccccc2C(=O)N1CNc1ccc(Oc2ccccc2)cc1	3.83*
CC1=C(C(=O)OC(C)C)C(c2ccncc2)C2=C(CC(c3ccccc3)CC2=O)N1 (centres undefined)	1.16
Fc1ccc2ncc(-c3ccc(Br)s3)nc2c1	-2.44
O=C(c1cc(O)c(O)c([N+](=O)[O-])c1)c1ccccc1F	-0.16
CN(C)CCCN1C(=O)C(=O)/C(=C(/O)c2ccc(S(=O)(=O)N(C)C)cc2)C1c1ccccc1F (centres undefined)	-0.71
Cc1ccc2c(c1)-c1cc(C)nn1C(c1ccccc1O)N2 (centres undefined)	-0.25
CNC(=S)NNC(=O)c1ccc(Cl)cc1Cl	-1.56

High-throughput results from PubChem.
